For 7 compounds, inhibition results are on record in ChEMBL document CHEMBL1961873, “Compounds: GSK PKIS; Assays: Nanosyn kinase panel” (2012).

The target in assay [1] is Death-associated protein kinase 1 (Homo sapiens) (UniProt P53355). To be noted: at 1 µM.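 Note: each value is a mean inhibition figure.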
The target of assay [2] is T1, Serine/threonine-protein kinase DCLK2 (Homo sapiens) (UniProt Q8N568).
T1 sequence (whole entry): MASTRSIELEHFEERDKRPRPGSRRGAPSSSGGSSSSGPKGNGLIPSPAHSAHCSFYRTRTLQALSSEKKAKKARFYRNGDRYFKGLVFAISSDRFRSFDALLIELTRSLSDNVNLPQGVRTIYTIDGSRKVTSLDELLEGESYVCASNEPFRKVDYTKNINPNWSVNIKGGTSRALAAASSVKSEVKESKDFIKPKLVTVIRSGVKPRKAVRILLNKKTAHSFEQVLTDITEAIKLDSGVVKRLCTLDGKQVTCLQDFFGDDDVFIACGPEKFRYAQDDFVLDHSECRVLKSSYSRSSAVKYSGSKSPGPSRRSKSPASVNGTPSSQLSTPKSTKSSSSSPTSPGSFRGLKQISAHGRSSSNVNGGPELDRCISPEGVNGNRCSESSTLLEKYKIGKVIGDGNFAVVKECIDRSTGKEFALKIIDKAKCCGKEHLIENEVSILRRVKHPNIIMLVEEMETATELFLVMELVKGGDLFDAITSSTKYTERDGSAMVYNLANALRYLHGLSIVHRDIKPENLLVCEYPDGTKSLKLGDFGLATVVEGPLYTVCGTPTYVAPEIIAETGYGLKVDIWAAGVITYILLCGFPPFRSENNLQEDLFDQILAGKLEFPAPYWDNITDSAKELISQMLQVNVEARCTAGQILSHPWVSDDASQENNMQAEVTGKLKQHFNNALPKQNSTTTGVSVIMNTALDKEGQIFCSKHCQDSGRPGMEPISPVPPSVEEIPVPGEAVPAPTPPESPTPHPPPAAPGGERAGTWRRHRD
The following applies: at 0.1 µM.

For assay [3], the target named is T1, Serine/threonine-protein kinase DCLK2 (Homo sapiens). The following applies: at 1 µM.
Assay [4] concerns the target MAP kinase-activated protein kinase 2 (Homo sapiens) (UniProt P49137). To be noted: at 0.1 µM.
Assay [5] has the same target. To be noted: at 1 µM.
The target of assay [6] is MAP kinase-activated protein kinase 3 (Homo sapiens) (UniProt Q16644). The following applies: at 0.1 µM.
For assay [7] the target is unchanged. To be noted: at 1 µM.
The target of assay [8] is Serine/threonine-protein kinase MARK1 (Homo sapiens) (UniProt Q9P0L2). To be noted: at 0.1 µM.
Assay [9] has the same target. To be noted: at 1 µM.
Assay [10] has as its target MAP/microtubule affinity-regulating kinase 3 (Homo sapiens) (UniProt P27448). To be noted: at 0.1 µM.
Assay [11] has the same target. The following applies: at 1 µM.
Assay [12] addresses T2, MAP/microtubule affinity-regulating kinase 4 (Homo sapiens) (UniProt Q96L34).
T2 sequence (whole entry): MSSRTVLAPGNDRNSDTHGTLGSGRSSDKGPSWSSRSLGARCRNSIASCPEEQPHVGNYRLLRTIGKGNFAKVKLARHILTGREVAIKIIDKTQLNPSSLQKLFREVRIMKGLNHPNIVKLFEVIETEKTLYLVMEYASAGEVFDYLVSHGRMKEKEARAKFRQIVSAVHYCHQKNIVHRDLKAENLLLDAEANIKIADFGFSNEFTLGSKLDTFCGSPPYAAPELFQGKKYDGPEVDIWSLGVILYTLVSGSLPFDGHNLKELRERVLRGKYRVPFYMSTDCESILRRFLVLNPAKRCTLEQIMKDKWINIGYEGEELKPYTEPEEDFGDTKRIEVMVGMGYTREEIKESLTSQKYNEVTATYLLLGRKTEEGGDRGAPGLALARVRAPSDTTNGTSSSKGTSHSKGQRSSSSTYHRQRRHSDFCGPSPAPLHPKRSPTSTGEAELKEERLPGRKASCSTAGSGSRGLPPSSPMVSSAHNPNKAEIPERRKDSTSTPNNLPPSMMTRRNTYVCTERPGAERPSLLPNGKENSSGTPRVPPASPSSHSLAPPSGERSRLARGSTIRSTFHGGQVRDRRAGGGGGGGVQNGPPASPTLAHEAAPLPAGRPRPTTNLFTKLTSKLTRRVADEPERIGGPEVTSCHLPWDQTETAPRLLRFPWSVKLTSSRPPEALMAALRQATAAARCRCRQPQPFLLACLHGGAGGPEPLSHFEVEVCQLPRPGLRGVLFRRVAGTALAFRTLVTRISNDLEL
To be noted: at 0.1 µM.

Assay [13] deals with T2, MAP/microtubule affinity-regulating kinase 4 (Homo sapiens). To be noted: at 1 µM.
Assay [14] has as its target Maternal embryonic leucine zipper kinase (Homo sapiens) (UniProt Q14680). The following applies: at 0.1 µM.
Assay [15] has the same target. To be noted: at 1 µM.
Assay [16] deals with MAP kinase-interacting serine/threonine-protein kinase 1 (Homo sapiens) (UniProt Q9BUB5). The following applies: at 0.1 µM.
Assay [17] shares this target. To be noted: at 1 µM.
Assay [18] has as its target MAP kinase-interacting serine/threonine-protein kinase 2 (Homo sapiens) (UniProt Q9HBH9). To be noted: at 0.1 µM.
Assay [19] shares this target. The following applies: at 1 µM.
Assay [20] deals with Serine/threonine-protein kinase MARK2 (Homo sapiens) (UniProt Q7KZI7). The following applies: at 0.1 µM.
Serine/threonine-protein kinase MARK2 (Homo sapiens), sequence (Q7KZI7 whole entry): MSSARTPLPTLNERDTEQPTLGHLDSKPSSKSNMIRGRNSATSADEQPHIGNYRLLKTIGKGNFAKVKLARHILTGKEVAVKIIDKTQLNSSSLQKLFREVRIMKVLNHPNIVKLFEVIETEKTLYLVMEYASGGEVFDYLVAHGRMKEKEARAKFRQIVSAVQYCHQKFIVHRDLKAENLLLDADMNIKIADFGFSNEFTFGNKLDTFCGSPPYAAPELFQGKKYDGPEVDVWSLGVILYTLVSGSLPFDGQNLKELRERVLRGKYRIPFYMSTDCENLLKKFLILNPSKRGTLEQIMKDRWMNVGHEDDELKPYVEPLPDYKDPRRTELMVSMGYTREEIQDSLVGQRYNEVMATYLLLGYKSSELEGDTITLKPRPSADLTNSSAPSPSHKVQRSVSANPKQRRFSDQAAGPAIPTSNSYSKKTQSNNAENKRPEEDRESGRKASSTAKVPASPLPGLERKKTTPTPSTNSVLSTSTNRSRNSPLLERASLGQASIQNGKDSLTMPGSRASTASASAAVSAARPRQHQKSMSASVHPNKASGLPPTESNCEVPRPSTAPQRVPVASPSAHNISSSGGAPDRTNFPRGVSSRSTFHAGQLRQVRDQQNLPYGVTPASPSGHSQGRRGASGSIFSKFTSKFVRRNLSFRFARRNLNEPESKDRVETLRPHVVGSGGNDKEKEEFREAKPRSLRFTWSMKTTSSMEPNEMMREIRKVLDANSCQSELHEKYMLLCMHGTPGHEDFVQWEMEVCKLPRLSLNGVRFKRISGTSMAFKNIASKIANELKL

MAP kinase-activated protein kinase 2 (Homo sapiens), sequence (P49137 whole entry, looked up): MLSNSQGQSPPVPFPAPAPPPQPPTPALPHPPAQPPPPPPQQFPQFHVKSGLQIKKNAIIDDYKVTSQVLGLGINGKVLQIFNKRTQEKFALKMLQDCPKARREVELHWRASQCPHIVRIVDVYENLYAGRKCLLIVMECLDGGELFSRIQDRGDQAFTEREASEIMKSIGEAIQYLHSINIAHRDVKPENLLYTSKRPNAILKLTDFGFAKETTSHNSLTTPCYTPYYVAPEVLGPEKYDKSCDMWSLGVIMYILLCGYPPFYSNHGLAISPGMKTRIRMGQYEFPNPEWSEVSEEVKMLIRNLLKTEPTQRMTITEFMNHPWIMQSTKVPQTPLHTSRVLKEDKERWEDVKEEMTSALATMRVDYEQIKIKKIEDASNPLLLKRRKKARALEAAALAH
Serine/threonine-protein kinase MARK1 (Homo sapiens), sequence (Q9P0L2 whole entry, looked up): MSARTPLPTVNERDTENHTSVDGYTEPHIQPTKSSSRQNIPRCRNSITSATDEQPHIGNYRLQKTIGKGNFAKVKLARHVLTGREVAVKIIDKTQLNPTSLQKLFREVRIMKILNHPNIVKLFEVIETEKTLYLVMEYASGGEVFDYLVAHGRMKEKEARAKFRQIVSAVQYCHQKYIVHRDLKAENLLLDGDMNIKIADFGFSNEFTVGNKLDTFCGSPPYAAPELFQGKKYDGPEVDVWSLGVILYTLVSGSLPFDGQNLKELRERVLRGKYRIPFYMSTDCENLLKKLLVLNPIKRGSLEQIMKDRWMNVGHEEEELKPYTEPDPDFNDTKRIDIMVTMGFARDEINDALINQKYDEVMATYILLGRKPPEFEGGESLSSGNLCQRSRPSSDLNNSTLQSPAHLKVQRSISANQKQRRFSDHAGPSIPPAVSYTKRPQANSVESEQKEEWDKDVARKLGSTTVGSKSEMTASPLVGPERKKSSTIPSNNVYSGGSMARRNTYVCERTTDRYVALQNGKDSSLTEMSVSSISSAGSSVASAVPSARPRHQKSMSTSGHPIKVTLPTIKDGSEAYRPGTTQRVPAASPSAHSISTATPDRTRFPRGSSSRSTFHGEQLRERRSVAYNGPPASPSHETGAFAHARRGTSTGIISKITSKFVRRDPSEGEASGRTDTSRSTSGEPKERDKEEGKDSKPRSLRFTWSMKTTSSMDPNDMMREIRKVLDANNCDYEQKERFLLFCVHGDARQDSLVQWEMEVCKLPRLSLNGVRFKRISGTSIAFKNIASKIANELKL
MAP kinase-activated protein kinase 3 (Homo sapiens), sequence (Q16644 whole entry, looked up): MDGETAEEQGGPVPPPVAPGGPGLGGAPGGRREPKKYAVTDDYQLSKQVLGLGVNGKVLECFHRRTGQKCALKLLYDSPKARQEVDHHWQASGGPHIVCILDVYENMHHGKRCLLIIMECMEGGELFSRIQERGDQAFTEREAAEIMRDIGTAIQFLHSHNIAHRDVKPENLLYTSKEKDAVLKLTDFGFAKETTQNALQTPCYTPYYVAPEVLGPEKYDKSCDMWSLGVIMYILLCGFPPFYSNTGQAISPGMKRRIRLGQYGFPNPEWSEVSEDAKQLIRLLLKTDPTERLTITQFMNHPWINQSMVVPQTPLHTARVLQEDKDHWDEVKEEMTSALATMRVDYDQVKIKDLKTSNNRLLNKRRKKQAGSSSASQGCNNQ
MAP kinase-interacting serine/threonine-protein kinase 2 (Homo sapiens), sequence (Q9HBH9 whole entry, looked up): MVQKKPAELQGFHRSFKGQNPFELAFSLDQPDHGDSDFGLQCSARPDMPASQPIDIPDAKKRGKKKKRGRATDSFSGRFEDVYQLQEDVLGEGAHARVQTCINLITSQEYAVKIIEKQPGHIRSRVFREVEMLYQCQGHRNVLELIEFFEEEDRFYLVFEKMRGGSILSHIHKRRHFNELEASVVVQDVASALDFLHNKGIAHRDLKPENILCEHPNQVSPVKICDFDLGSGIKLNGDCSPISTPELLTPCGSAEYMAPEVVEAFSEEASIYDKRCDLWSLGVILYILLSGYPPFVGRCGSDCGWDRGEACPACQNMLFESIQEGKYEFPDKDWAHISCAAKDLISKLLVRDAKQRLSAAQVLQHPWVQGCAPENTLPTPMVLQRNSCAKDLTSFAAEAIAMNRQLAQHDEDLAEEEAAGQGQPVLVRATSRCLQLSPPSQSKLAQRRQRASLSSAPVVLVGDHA
Death-associated protein kinase 1 (Homo sapiens), sequence (P53355 whole entry, looked up): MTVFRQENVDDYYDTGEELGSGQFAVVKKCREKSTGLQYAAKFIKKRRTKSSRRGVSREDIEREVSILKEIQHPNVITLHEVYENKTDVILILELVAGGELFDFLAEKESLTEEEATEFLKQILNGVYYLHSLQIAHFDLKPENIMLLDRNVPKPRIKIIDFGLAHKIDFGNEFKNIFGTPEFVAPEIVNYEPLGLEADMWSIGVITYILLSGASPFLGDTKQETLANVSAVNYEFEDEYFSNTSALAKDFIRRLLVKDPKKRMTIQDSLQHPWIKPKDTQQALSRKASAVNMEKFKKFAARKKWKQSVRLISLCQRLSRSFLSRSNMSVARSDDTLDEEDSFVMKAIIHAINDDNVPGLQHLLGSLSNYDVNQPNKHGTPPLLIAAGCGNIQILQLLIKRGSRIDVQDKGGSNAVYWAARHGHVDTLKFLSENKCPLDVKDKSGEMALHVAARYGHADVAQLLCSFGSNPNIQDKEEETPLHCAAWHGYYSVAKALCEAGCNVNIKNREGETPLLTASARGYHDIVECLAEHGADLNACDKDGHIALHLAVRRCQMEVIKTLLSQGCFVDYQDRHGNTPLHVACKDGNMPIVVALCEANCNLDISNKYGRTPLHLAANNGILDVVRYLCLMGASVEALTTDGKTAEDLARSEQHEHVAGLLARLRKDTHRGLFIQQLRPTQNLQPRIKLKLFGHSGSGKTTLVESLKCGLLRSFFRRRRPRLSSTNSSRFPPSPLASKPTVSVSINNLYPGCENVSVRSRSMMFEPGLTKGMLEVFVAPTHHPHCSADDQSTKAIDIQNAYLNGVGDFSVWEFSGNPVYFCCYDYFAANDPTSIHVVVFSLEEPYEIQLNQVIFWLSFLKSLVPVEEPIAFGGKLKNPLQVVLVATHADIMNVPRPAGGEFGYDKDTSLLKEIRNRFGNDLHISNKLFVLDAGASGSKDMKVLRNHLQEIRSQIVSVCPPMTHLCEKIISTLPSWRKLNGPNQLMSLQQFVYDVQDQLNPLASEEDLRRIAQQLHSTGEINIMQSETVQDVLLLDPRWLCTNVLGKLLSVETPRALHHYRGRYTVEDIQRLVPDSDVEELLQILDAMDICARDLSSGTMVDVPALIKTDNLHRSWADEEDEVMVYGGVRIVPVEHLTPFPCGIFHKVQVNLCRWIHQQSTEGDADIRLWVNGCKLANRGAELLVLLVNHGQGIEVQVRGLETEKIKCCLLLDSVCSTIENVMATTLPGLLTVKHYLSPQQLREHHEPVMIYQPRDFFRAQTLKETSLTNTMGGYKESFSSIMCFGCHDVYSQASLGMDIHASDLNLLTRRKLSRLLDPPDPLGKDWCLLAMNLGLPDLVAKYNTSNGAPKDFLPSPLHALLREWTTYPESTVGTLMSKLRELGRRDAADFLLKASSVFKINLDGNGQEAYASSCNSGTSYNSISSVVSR
MAP kinase-interacting serine/threonine-protein kinase 1 (Homo sapiens), sequence (Q9BUB5 whole entry, looked up): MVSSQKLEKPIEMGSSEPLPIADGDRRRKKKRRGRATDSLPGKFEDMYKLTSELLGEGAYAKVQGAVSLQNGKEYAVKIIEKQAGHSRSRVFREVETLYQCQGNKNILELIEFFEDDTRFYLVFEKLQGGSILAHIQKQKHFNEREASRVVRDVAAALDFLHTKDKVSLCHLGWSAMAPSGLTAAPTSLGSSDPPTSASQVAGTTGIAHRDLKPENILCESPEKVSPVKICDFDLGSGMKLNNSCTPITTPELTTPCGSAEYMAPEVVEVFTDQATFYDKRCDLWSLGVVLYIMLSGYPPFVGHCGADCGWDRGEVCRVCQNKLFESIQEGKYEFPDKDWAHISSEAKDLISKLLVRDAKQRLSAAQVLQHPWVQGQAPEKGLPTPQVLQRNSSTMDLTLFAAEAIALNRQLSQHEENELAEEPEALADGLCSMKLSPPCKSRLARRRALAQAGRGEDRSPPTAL

In the case of `COc1cccc(-n2ncc3c(N/N=C/c4ccc(C(=O)NCCN(C)C)cc4)ncnc32)c1`, the inhibition (usually the change of the read-out against control, counted positive when it falls) in assay [1] is 4.78%; in [2], 1.42%; in assay [3] it was 0.78%; in assay [4], 0.79%; in assay [5], 1.08%; in assay [6], 1.89%. Besides, the inhibition in assay [7] came out at 4.06%; in assay [8] it was 4.25%; in assay [9], 16.7%; in [10], 4.78%; in assay [11] it was 18.4%; in [12], 2.02%. Besides, the inhibition in [13] is 16.8%; in [14], 2.38%; in assay [15], 11.5%; in [16], 39.4%; in assay [17], 72.9%; in [18] it was 28.7%. The inhibition in assay [19] is 67.5%; in assay [20], 1.55%.
On to `CC1=C(C(=O)Nc2ccc3[nH]ncc3c2)C(c2ccc(F)cc2)N=C(c2ccc(C(F)(F)F)nc2)N1` (stereo not given), for which the inhibition in assay [1] was 0.67%; in assay [2], -2.05%; in assay [3] it was 4.18%; in assay [4], 1.36%; in [5] it was 0.33%; in assay [6] it was 1.46%. Also, the inhibition in assay [7] is 3.59%; in assay [8], 1.66%; in [9] it was 4.38%; in [10] it was 1.04%; in [11] it was 1.71%; in [12] it was 0.35%. The inhibition in [13] was determined as 2.44%; in assay [14], 2.15%; in [15] it was 5.11%; in [16] it was 2.55%; in assay [17] it was 4.82%; in assay [18] it was 0.9%. In addition, the inhibition was 3.32% in [19] and -1.01% in [20].
With `Fc1ccc(Nc2nccc(-c3c(-c4ccc(C(F)(F)F)cc4)nn4ncccc34)n2)cc1F`, the inhibition in [1] stood at 4.85%; in assay [2], 1.36%; in [3], 0.53%; in assay [4] it was 1.35%; in assay [5] it was 0.53%; in assay [6] it was 1.82%. Also, the inhibition in assay [7] was found to be 4.65%; in assay [8] it was 3.43%; in assay [9], 4.46%; in [10], 3.28%; in assay [11], 3.91%; in assay [12], 1.29%. The inhibition in [13] was determined as 2.56%; in [14], 1.38%; in assay [15], 3.78%; in assay [16] it was 2.72%; in assay [17], 2.85%; in [18], 0.89%. Further, the inhibition is 2.32% in [19] and -0.1% in assay [20].
In the case of `CNC(=O)c1cncc(/C=C/c2ccccc2C)c1`, the inhibition in [1] worked out at 7.67%; in assay [2], 0.83%; in [3], 0.28%; in [4], 1.99%; in [5], 2.51%; in assay [6], 3.43%. For the same compound, the inhibition in assay [7] is 3.22%; in [8] it was 2.55%; in assay [9] it was 7.06%; in assay [10], 3.94%; in [11], 6.03%; in assay [12] it was 1.26%. For the same compound, the inhibition in [13] worked out at 3.49%; in assay [14], 1.3%; in assay [15] it was 4.29%; in assay [16] it was 4.95%; in assay [17], 29.4%; in assay [18], 2.12%. The inhibition in assay [19] was found to be 14.9%; in assay [20], 1.19%.
For the compound `CCS(=O)(=O)c1ccc(OC)c(Nc2ncc(-c3cccc(C(C)=O)c3)o2)c1`, the inhibition in assay [1] is 3.26%; in [2] it was -0.25%; in assay [3], -0.78%; in assay [4], 2.19%; in assay [5], 1.71%; in assay [6], 3%. Also, the inhibition was 3.61% in assay [7]; 1.61% in assay [8]; 3.04% in assay [9]; 0.57% in [10]; 10.1% in assay [11]; 0.67% in assay [12]. The inhibition in assay [13] was 1.52%; in [14] it was 2.17%; in assay [15] it was 7.46%; in assay [16], 3.04%; in [17] it was 12.2%; in assay [18] it was 2.96%. Moreover, the results for the inhibition in assay [19] and in assay [20] were 6.18% and -1.1%, respectively.
Turning to `CNC(=O)c1sc(-n2cnc3cc(OC)c(OC)cc32)cc1OCc1ccccc1C(F)(F)F`, the inhibition in assay [1] is 3%; in [2], 0.25%; in [3] it was 2.29%; in [4] it was 1.17%; in assay [5] it was 1.2%; in assay [6] it was 3.3%. Besides, the inhibition in assay [7] stood at 2.78%; in [8] it was 2.03%; in assay [9] it was 4.3%; in assay [10], 0.78%; in assay [11], 3.64%; in assay [12], 2.02%. Moreover, the inhibition in assay [13] is 3.13%; in assay [14], 2.63%; in assay [15] it was 2%; in assay [16], 3.25%; in [17], 4.03%; in assay [18] it was 0.55%. Moreover, the inhibition is 2.13% in assay [19] and -0.7% in [20].
Take `O=C(O[C@H]1CN[C@H](C#Cc2cc3ncnc(Nc4ccc5c(cnn5Cc5ccccc5)c4)c3s2)C1)N1CCOCC1`: the inhibition in assay [1] is -1.55%; in assay [2], -2.27%; in assay [3], -1.86%; in assay [4], -0.79%; in assay [5], -0.97%; in assay [6], 0%. For the same compound, the inhibition is -0.37% in assay [7]; 0.33% in [8]; 3.97% in [9]; -1.73% in [10]; 2.28% in assay [11]; 0.43% in assay [12]. Also, the inhibition is 2.44% in assay [13]; -2.54% in assay [14]; -1.35% in [15]; 1.01% in assay [16]; 9.35% in assay [17]; 0.04% in assay [18]. Moreover, the figures for the inhibition in assay [19] and in [20] were 11.5% and -1.65%, respectively.
